Sampled rows, rich in hits. Any-hit rate of the full collection: about 22%.
Pf growth 48h: Primary qHTS for delayed death inhibitors of the malarial parasite plastid, 48 hour incubation; hit rate 5.9% among 310,000; P. falciparum luciferase growth in erythrocytes, 48 h; Potency, µM (doses to about 28.7 µM), inactives show top-dose activity change, negative = inhibition, usual class: inhibitors; also: potency is read from the fitted curve at half-maximal effect; % is scaled to controls: 0 for no effect and ±100 for the full control effect
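Firefly luciferase activity from engineered P. falciparum reports growth; inhibitors lower the luminescent signal. Cultures contained 2% hematocrit erythrocytes at 0.1% final parasitemia.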
Pf growth 96h: Primary qHTS for delayed death inhibitors of the malarial parasite plastid, 96 hour incubation | hit rate 6.9% among 320,000 | P. falciparum luciferase reporter growth, 96 h | Potency, µM (titrated, usually from 28.7 µM), for inactives: top-dose activity change, negative = inhibition, most hits filed as inhibitors | AID 504834, 2011; also: potency is read from the fitted curve at half-maximal effect; % is scaled to controls: 0 for no effect and ±100 for the full control effect
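P. falciparum expressing integrated firefly luciferase grown in erythrocytes (2% hematocrit, 0.05% parasitemia final) with compounds for 96 hours at 37 C, 5% CO2. Growth inhibition read as loss of luminescence after adding luciferase detection reagent.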
Shiga toxin inh: A qHTS for Small Molecule Inhibitors of Shiga Toxin; Vero cells, Shiga toxin protein synthesis inhibition reporter; inhibition, % at 38.7 µM; hit rate 9.2% among 290,000; in the data active = inhibition mostly above about 28%, no sharp cut-off; inactive = mostly below about 43%; also: 0% is about no effect
Cycloheximide cs: Cycloheximide Counterscreen for Small Molecule Inhibitors of Shiga Toxin; cell reporter, cycloheximide protein synthesis inhibition counterscreen; max response, %; hit rate 12% among 300,000; in the data active = max response mostly above about 13%, no sharp cut-off; inactive = mostly below about 14%; also: read at 38.3 µM for the half of the compounds with a filed dose; 0% is about no effect
LmPK inh: qHTS Assay for Inhibitors of Leishmania Mexicana Pyruvate Kinase (LmPK). Q27686. purified LmPK, Kinase-Glo ATP luminescence, 1 h. Potency, µM (series often up to 57.5 µM), for the others: top-dose activity change, negative = inhibition, most hits filed as inhibitors. hit rate 0.37% among 290,000. AID 1721, 2009; also: potency is read from the fitted curve at half-maximal effect; % is scaled to controls: 0 for no effect and ±100 for the full control effect
Target sequence (Q27686 whole entry, looked up): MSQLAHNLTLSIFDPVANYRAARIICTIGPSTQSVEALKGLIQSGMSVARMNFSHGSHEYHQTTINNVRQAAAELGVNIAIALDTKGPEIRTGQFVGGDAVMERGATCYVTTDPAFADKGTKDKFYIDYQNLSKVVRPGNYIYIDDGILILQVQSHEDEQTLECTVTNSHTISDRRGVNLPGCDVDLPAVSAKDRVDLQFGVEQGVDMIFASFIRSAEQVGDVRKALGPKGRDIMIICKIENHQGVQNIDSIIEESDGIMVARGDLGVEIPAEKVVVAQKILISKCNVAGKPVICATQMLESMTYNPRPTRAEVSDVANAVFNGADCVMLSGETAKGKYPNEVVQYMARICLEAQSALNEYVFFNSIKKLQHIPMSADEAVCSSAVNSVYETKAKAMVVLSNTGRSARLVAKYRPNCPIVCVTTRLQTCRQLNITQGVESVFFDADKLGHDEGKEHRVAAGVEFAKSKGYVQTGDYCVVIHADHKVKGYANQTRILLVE
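ATP generated from ADP (0.1 mM) and PEP (0.5 mM) by 0.1 nM LmPK over 1 h at room temperature (pH 7.2 imidazole buffer) was detected by coupled luciferase luminescence. Values were normalized to uninhibited and no-enzyme wells.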
* marks the source's active call; other numbers are inactive results; i = inactive; ? = inconclusive; nt = not tested or not shown; [ ] = dose if it differs, or a comment. Unless noted, calls follow the shape of the dose curve; as a rule, active = well fitted inhibition curve with a large enough effect; inconclusive = small, poorly fitted or top-dose-only effect, or another doubt; inactive = no such curve, though single readings can be large or run the other way.

SMILES	Pf growth 48h	Pf growth 96h	Shiga toxin inh	Cycloheximide cs	LmPK inh
O=C(Cc1ccc(F)cc1)NCC1CCCO1 (stereo not given)	25%	?	17	4	2%
O=C(NC1CCCCC1)C(c1ccc(F)cc1)N(CCCN1CCOCC1)C(=O)c1ccc(CN2CCOCC2)o1 (stereo not given)	?	0%	-12	-2	-4%
CCOc1ccc(NC(=S)Nc2ccc(OC)cc2)cc1	-11%	?	48	1	3%
CN1C(=O)/C(=C\c2ccccc2F)Sc2ccc(C(=O)NC3CCN(Cc4ccccc4)CC3)cc21	1.7µM*	?	-4	4	6%
Cc1nn(S(=O)(=O)c2ccc(F)cc2)c(C)c1S(=O)(=O)N1CCOCC1	9%	-4%	30	-3	-4%
CCOc1cc(/C=N\NC(=O)Cc2ccccc2)ccc1OCC(=O)Nc1ccc(C)c(C)c1	-17%	nt	-21	-1	-4%
Cc1cc(C)cc(N(CC(=O)NC2CCCC2)C(=O)CCC(=O)Nc2nc(C)cs2)c1	?	19%	-4	-2	-1%
C=CCn1c(Cc2nc3ccc(Cl)cc3[nH]2)n[nH]c1=S	7%	nt	-10	4	21%
O=C(Oc1ccc2ccc(=O)oc2c1)c1ccccc1	10%	9.3µM*	-4	0	-3%
c1ccc(-c2nn3c(-c4ccccc4)nnc3s2)cc1	8%	-11%	-9	10	1%
O=C(Cc1ccccc1)N/N=C/c1ccc2c(c1)OCO2	282%	51%	72*	34*	2%
COC(=O)/C(C#N)=C/c1c(N2CCN(c3ccccc3)CC2)nc2ccccn2c1=O	?	?	23	21	6%
NC(=O)C(=O)NCCCN1CCOCC1	20%	?	-6	-5	8%
CCc1ccc(-c2nc(-c3ccncc3)no2)cc1	14%	-23%	85*	42*	-20%
O=C(COc1ccc(Cl)cc1[N+](=O)[O-])NC1CCCCC1	111%	-9%	71*	24*	-2%
COc1ccc(NC(=O)OCCn2c([N+](=O)[O-])cnc2C)cc1	7%	282%	-12	-2	5%
N=c1c(C(=O)NC2CCCCC2)cc2c(=O)n3ccccc3nc2n1Cc1ccc(F)cc1	2.1µM*	?	3	-5	-3%
O=C(NN=C1CCCCCCCCCCC1)c1ccccc1F	2%	3%	70*	78*	1%
O=C(Nc1ccc(S(=O)(=O)N2CCCC2)cc1)c1ccc(Br)o1	?	25%	29	-3	1%
COc1cc(/C=C2\C(=O)ON=C2c2ccccc2)cc(Br)c1O	-11%[0.00184 µM]	-72%	-2	-2	-7%
COCC1CCCCN1C(=O)C1CCN(c2nc(-c3ccccc3)nc3c2CCC3)CC1 (stereo not given)	9.3µM*	-24%	27	15	12%
Cn1/c(=N\NC(=O)C2CCCCC2)sc2ccccc21	47%	43%	56*	37*	-2%
CCC(C)N=C1Sc2nc3ccc(C)cc3cc2CN1CCOC (stereo not given)	?	-5%	-3	5	13%
O=C(O)c1ccc(C2SCC(=O)N2Cc2ccccc2)cc1 (stereo not given)	-4%	1.7µM*	-6	-3	0%
COc1ccc(/C=N/Nc2ncnc3sc4c(c23)CCCC4)cc1OC	-2%	7%	-8	-2	1%
SMILES	Pf growth 48h	Pf growth 96h	Shiga toxin inh	Cycloheximide cs	LmPK inh
COc1ccc(NC(=O)C2CCN(S(=O)(=O)c3ccc(OC)c(OC)c3)CC2)cc1	nt	?	-4	1	1%
CC(=O)NCCC(=O)N1CCCC(CNC(=O)c2ccc(-c3ccccc3)cc2)C1 (stereo not given)	27%	0%	27	15*	-2%
NC(=O)CC1C(=O)N(c2ccccc2)C(=S)N1NC(=O)c1ccc(Br)cc1 (stereo not given)	nt	37%	55*	29*	-7%
CCc1nc(SCc2ccc(Br)cc2)n[nH]1	77%	-7%	116*	26*	-2%
CC(=O)Nc1ccc(NC(=O)CSc2nnc(-c3cccnc3)o2)cc1	37%	28%	nt	nt	nt
CCNC(=O)NC(=O)C(C)Sc1nc2ccccc2c(=O)n1-c1cccnc1 (stereo not given)	1µM*	0.93µM*	-2	-3	-1%
O=C(CN1C(=O)c2ccccc2C1=O)Nc1ccc(S(=O)(=O)N2CCOCC2)cc1	7%	?	-4	8	-1%
Cc1ccc(C(=O)N2CCN(Cc3ccc4c(c3)OCO4)CC2)o1	6%	81%	-15	-4	0%
COc1ccc(-c2cc(C(F)(F)F)nc(N3CCN(c4ccc(F)cc4)CC3)n2)cc1OC	nt	nt	32	9	-2%
COc1ccc(S(=O)(=O)Nc2ccccc2N2CCOCC2)cc1OC	1%	?	nt	nt	nt
CCOC(=O)N1CCN(Cc2c(O)ccc3ccccc23)CC1	90%	25%	-7	-7	-3%
O=C(N/C(=C/c1ccc(F)cc1)C(=O)N1CCCC1)c1ccccc1	0%	33%	5	-3	8%
CC(C)(C)NC(=O)C(c1ccncc1)N(Cc1ccco1)C(=O)c1ccc(-c2ccccc2)[nH]1 (stereo not given)	?	0%	91*	39*	5%
CCSc1nnc(N2C(=O)c3ccc(C(=O)c4ccc(C(=O)O)cc4)cc3C2=O)s1	9%	10µM*	-7	2	2%
Cc1onc(-c2ccccc2)c1C(=O)Nc1ccc(Br)cc1Cl	15µM*	2%	7	-2	-6%
CN(c1ccc(C(=O)Nc2nccs2)cc1)S(=O)(=O)c1ccccc1	?	9%	57*	38*	8%
CC(C)(C)OC(=O)N1CCC(NC(=O)c2nc[nH]c2C(=O)NC2CCN(C(=O)OC(C)(C)C)CC2)CC1	3.7µM*	3.7µM*	nt	nt	nt
CCOC(=O)C1CCN(C(=O)CC(C)c2ccccc2)CC1 (stereo not given)	14%	?	-8	18	3%
CCOC(=O)C(=O)Nc1ccccc1C(=O)Nc1ccc(OC)cc1	nt	0%	23	7	2%
COc1ccc(NC(=O)c2cc(F)c(F)cc2Cl)cc1Cl	42%	29%	50*	46*	3%
COc1ccc(C2CC(c3ccc(OC)cc3OC(C)=O)=NN2C(=O)c2ccccc2)cc1 (stereo not given)	0%[0.00184 µM]	?	37	14*	1%
Oc1ccccc1CNc1cccc2cccnc12	-2%	-1%	62*	45*	-1%
Cc1ccc(-c2cccc(C3CC=CC4C3C(=O)N(Cc3ccccc3)C4c3ccc4ccccc4c3)c2)cc1 (stereo not given)	?	?	-6	6	-3%
O=C(NC1CCCC1)C(c1ccncc1)N(Cc1ccccc1)C(=O)Cc1cccs1 (stereo not given)	?	?	-2	-1	4%
CN(C)c1ccc(/C=N/NC(=S)NCc2ccccc2)cc1	?	12µM*	-7	24*	4%
CCOc1ccccc1NC(=O)C(c1ccccc1)N1CCN(C(=O)c2ccco2)CC1 (stereo not given)	9.3µM*	?	nt	nt	nt
CC(=O)c1ccc(N2CCC(C)CC2)c(F)c1	23%	70%	41	29*	-8%
CN1CC=C2C(C#N)=C(N)C(C#N)(C#N)[C@H](c3cccs3)[C@H]2C1	-10%	-25%	4	-3	0%
O=C(CSc1ccc(-c2cccnc2)nn1)Nc1ccccc1C(F)(F)F	-15%	10µM*	-10	7	-8%
CC1(CC(=O)N/N=C/c2ccc(-c3ccc(C(=O)O)cc3)o2)OCCO1	44%	27%	20	21	0%
